The results in this text go back to the supplement of paper PMC10849652.

The full data set covers some 8,800 targets. This sample favours those with a hit. About 0.5% of all pairs of compound and target were hits. Unmarked numbers belong to inactive results.

Sequence of UniProt Q9Y2H1 (Q9Y2H1 whole entry, looked up): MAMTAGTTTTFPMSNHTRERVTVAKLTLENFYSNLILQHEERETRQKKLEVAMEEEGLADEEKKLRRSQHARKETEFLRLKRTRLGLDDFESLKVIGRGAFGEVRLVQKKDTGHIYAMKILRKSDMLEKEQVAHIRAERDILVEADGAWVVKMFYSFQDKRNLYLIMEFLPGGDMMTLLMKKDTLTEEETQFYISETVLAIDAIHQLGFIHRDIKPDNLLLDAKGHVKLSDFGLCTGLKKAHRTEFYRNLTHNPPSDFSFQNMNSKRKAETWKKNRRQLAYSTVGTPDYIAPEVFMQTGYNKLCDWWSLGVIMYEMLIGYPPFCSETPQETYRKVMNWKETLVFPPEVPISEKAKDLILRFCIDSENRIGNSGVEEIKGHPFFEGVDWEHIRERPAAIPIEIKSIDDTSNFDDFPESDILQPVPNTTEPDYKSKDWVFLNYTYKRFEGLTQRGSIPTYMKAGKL
Sequence of UniProt Q9NP59 (Q9NP59 whole entry, looked up): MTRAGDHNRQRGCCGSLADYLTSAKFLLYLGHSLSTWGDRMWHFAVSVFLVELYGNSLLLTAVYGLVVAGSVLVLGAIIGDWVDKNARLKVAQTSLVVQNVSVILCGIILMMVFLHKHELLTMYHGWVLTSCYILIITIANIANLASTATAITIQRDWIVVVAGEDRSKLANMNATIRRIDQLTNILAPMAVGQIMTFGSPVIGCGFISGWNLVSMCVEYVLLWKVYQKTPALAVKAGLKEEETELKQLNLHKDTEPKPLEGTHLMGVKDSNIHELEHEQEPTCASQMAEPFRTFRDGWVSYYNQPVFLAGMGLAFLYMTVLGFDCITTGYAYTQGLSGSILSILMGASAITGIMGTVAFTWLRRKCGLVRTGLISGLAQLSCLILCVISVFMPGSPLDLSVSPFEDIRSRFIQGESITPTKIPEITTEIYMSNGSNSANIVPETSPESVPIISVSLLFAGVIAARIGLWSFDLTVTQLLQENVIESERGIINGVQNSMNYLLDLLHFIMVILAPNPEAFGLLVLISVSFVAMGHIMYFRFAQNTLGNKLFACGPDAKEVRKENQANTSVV
Sequence of UniProt B2RUZ4 (B2RUZ4 whole entry, looked up): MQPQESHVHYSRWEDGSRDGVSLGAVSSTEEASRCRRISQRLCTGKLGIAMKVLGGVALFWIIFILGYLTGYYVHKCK
Sequence of UniProt Q96CQ1 (Q96CQ1 whole entry, looked up): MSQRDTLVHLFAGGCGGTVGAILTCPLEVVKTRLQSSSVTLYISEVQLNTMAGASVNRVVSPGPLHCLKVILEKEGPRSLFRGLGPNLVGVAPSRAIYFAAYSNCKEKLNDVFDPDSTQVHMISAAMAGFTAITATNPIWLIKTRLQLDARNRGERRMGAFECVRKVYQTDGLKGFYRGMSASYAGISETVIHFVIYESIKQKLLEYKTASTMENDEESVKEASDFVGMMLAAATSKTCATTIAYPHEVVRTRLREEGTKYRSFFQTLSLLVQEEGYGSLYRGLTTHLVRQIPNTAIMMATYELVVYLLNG
Sequence of UniProt Q9UL54 (Q9UL54 whole entry, looked up): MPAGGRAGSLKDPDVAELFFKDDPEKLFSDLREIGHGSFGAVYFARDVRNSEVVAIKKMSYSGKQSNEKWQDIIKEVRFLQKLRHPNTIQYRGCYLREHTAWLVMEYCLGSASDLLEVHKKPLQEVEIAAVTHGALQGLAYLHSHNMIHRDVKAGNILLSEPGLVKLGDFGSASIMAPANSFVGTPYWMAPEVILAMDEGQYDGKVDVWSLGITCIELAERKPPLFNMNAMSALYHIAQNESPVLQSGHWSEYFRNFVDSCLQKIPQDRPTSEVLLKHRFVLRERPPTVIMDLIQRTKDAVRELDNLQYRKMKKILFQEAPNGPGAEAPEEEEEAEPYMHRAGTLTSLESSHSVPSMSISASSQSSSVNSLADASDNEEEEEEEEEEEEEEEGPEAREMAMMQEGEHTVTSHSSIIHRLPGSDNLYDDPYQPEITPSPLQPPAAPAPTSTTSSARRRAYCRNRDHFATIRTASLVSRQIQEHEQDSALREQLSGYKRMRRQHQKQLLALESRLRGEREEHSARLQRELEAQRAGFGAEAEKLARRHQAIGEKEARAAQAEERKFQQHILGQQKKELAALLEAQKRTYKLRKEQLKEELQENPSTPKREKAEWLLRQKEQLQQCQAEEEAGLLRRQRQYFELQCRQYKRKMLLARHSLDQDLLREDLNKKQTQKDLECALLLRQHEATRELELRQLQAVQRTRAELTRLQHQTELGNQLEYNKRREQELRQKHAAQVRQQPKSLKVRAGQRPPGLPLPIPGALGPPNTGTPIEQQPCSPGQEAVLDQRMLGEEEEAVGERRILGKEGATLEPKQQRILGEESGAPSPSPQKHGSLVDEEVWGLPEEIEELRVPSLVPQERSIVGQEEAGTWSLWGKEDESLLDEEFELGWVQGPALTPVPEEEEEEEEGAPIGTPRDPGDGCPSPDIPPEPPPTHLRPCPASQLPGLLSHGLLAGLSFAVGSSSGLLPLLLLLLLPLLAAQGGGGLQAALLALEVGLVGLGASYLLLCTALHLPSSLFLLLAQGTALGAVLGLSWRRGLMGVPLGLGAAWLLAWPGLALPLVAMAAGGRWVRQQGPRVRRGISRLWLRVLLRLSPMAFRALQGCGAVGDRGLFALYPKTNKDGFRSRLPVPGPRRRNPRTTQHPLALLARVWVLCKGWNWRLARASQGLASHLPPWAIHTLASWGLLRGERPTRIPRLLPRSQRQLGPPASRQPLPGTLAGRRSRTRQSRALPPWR
Sequence of UniProt Q9UEE5 (Q9UEE5 whole entry, looked up): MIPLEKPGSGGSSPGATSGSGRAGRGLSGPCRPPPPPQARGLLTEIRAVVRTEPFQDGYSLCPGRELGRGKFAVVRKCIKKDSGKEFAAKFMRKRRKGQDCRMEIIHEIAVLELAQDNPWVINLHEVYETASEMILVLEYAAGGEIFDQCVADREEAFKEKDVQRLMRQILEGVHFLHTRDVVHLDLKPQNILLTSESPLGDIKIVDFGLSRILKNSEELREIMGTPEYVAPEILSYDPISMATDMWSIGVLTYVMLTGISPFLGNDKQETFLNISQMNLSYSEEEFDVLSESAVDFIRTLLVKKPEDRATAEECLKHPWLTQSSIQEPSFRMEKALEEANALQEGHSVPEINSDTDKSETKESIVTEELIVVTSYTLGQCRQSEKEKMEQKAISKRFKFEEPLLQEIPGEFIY
Sequence of UniProt Q8TAD8 (Q8TAD8 whole entry, looked up): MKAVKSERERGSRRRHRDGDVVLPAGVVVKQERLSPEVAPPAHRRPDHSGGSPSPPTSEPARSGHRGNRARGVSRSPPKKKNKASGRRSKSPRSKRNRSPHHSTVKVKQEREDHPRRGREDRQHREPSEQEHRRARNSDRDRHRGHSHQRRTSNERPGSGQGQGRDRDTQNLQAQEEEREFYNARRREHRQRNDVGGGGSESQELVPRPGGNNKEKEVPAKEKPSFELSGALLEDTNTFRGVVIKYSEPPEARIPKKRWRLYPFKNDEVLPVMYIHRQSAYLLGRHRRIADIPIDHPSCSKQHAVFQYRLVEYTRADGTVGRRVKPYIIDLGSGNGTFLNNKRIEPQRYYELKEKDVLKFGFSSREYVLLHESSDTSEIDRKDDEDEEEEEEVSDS
Sequence of UniProt Q13487 (Q13487 whole entry, looked up): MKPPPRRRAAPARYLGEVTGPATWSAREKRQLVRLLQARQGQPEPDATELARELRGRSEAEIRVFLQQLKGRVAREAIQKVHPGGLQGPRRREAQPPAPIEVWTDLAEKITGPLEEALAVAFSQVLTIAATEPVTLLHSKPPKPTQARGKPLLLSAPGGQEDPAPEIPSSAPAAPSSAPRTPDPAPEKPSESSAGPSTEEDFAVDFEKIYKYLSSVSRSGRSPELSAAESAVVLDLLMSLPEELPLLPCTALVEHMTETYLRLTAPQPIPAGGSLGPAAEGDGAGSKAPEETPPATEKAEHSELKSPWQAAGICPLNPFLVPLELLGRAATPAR
Sequence of UniProt O75182 (O75182 whole entry, looked up): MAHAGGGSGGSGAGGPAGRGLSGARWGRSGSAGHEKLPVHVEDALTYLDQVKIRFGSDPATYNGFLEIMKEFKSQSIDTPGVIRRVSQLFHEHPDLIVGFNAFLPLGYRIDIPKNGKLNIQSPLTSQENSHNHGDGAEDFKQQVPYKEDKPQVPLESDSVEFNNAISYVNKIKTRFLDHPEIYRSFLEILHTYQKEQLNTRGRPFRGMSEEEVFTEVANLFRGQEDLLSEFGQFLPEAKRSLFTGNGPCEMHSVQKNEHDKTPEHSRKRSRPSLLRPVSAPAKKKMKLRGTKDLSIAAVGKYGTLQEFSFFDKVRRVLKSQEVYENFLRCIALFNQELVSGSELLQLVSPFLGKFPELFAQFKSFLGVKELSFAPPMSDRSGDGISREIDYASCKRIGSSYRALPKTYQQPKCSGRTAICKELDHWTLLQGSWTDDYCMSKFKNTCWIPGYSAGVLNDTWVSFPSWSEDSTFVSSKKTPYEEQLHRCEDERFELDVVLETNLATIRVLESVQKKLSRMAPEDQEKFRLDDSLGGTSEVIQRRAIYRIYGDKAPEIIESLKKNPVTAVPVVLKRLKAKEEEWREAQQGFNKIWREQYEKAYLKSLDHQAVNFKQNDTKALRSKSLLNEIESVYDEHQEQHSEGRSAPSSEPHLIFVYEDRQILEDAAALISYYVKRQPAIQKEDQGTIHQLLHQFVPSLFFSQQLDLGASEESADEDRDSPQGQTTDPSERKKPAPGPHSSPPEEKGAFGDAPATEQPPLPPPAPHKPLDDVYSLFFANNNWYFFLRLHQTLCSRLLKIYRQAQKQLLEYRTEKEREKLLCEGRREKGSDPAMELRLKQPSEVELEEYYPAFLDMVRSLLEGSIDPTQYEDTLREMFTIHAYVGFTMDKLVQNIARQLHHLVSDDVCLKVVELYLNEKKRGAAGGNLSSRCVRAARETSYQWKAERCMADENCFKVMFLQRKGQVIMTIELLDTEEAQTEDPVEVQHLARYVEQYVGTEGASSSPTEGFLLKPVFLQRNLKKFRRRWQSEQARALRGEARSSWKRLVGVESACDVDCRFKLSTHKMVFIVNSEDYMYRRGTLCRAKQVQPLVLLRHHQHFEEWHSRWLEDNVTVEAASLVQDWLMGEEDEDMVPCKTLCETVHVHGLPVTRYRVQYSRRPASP

Compound in this assay: COc1cc2ncnc(Nc3ccc(F)c(Cl)c3)c2cc1OCCCN1CCOCC1 [gefitinib]
The assay is described as follows: log2 fold change, soluble protein after heating vs DMSO (PISA); higher = thermal stabilisation; K562 lysate, 10 uM; active = over 0.2 and 3.5 SD of the protein, either way, in both replicates (recomputed). A digest of the protocol:
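Soluble protein was defined as the supernatant remaining after 21,000xg for 90 min, following pooling of heated aliquots and adjustment to 0.5% NP-40 at 4°C. Before that, crude K562 extract at 1 mg/mL protein in PBS pH 7.4 with 1 mM MgCl2 was treated with 10 μM compound for 30 min and heated for 3 min across 48°C-58°C. Quantification used TMTpro 16plex LC-MS/MS with channel sums equalised, and values are log-two fold changes in thermal stability relative to solvent controls from duplicates.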
For the target SKP2 (UniProt Q13309), the log2 fold change was 0.058.
The value for SNAP23 isoform 2 (UniProt O00161) was 0.016; that for TAOK2 isoform 2 (UniProt Q9UL54) was -0.202; that for SMARCA4 isoform 4 (UniProt P51532) was -0.116.
The value for SZT2 (UniProt Q5T011) was 0.094; that for STAR (UniProt P49675) was -0.056.
On to STK38L (UniProt Q9Y2H1), for which the log2 fold change is -0.049.
In the case of SNIP1 (UniProt Q8TAD8), the log2 fold change is -0.015.
The value for STK17A (UniProt Q9UEE5) was -0.141.
On to SNAPC2 (UniProt Q13487), for which the log2 fold change is -0.044.
For the target SIN3B (UniProt O75182), the log2 fold change is 0.793.
Consider STAU1 isoform 3 (UniProt O95793), for which the log2 fold change is 0.03.
The same measure for TAF11 (UniProt Q15544): 0.064.
The value for SMIM1 (UniProt B2RUZ4) was -0.279; that for SNRPD2 (UniProt K7EJB5) was 0.107.
The same measure for SLU7 (UniProt O95391): 0.026.
On to SLC25A36 (UniProt Q96CQ1), for which the log2 fold change was 0.025.
The value for SLC40A1 (UniProt Q9NP59) was -0.01; that for SLC41A1 (UniProt Q8IVJ1) was 0.153; that for STK17B (UniProt O94768) was 0.094.
As for SLCO4A1 (UniProt Q96BD0), the log2 fold change was -0.001.
The same measure for SIX5 (UniProt Q8N196): 0.13.
As to SLC35A3 isoform 2 (UniProt Q9Y2D2), the log2 fold change was 0.198.
